{"source": "PubChem BioAssay AID1578", "about": "(Sanford-Burnham Center for Chemical Genomics, 2009)", "note": "About 3,000 (1%) of roughly 290,000 compounds were called active. Rule as the data show it: active = inhibition mostly above about 36% (no sharp cut-off); inactive = mostly below about 34%. What follows is part of a selection rich in actives, with near analogues and random picks from the rest."}
{"test": "NOD1 signaling inhibitors, primary screen, cell-based, luminescence, uHTS (AID 1578);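 also: HEK-293T reporter cells stimulated with the NOD1 agonist gamma-tri-DAP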", "settings": "NOD1-driven NF-kB luciferase reporter cells, at 4 µM, hits give high values"}
{"compound": "C[C@@H]1ON(C2CCCCC2)[C@H]2c3nc4ccccc4n3C[C@@H]12", "inhibition": "-10.2% (inactive)"}
{"compound": "COC(=O)c1ccccc1NC(=O)Cn1cnc2cc(C)c(C)cc21", "inhibition": "-3.9% (inactive)"}
{"compound": "CCN(CC)S(=O)(=O)c1ccc(NS(=O)(=O)c2ccc(F)cc2)cc1", "inhibition": "9.7% (inactive)"}
{"compound": "COCc1c(C(=O)OCC(=O)c2c(N)n(CC(C)C)c(=O)n(C)c2=O)oc2ccccc12", "inhibition": "32% (inactive)"}
{"compound": "CCOC(=O)C(=Cc1ccccc1OC)C(=O)OCC", "inhibition": "47.6% (active)"}
{"compound": "CC/C(C)=N\\N=C\\c1c(O)n(CC)c2cc(C3=NNC(=O)CC3)ccc12", "inhibition": "-29.5% (inactive)"}
{"compound": "Cc1cc(=O)oc2c(C)c(OCC(=O)N3CCC(C(=O)O)CC3)ccc12", "inhibition": "-25.2% (inactive)"}
{"compound": "O=S(=O)(CCSc1ccccn1)c1nc2ccccc2s1", "inhibition": "74.4% (inactive)"}
{"compound": "Cn1ccs/c1=N\\C(=O)Nc1ccccc1", "inhibition": "-7.2% (inactive)"}
{"compound": "COc1ccc(C(=O)Nc2c(N)nc(SCC(=O)N3CCCCCC3)[nH]c2=O)cc1OC", "inhibition": "-4.3% (inactive)"}
{"compound": "COc1ccccc1C(=O)N/C(=C\\c1cn(S(=O)(=O)N(C)C)c2ccccc12)C(=O)NCCN1CCOCC1", "inhibition": "-15% (inactive)"}
{"compound": "Cc1c(C(c2cccc(Br)c2)c2c(C)n(C)n(-c3ccccc3)c2=O)c(=O)n(-c2ccccc2)n1C", "inhibition": "-14% (inactive)"}
{"compound": "O=c1cnc2ccccc2n1Cc1ccccc1C(F)(F)F", "inhibition": "-40.7% (inactive)"}
{"compound": "CCN1C(=O)C(O)(CC(=O)/C=C/C=C/c2ccccc2)c2ccccc21", "note": "(centres undefined)", "inhibition": "-4.8% (inactive)"}
{"compound": "NC(=O)CSc1nc2ccccc2c(=O)n1Cc1ccccc1", "inhibition": "-16% (inactive)"}
{"compound": "O=C(O)Cc1sc(-c2ccccc2)nc1-c1ccccc1", "inhibition": "-9.7% (inactive)"}
{"compound": "CCOC(=O)c1[nH]c2ccccc2c1NC(C)=O", "inhibition": "2.4% (inactive)"}
{"compound": "CCC(=O)Nc1cc(ON=C(C)C)cc([N+](=O)[O-])c1", "inhibition": "-24.6% (inactive)"}
{"compound": "CC(C)NC(=O)CN(Cc1ccc2c(c1)OCO2)C(=O)CCC(=O)Nc1ccccn1", "inhibition": "-22.2% (inactive)"}
{"compound": "CCOC(=O)c1cc(C)n(CCc2ccccc2)c1C", "inhibition": "-18.3% (inactive)"}
{"compound": "Cc1[nH]n(-c2ccccc2)c(=O)c1/C=N/NC(=O)c1ccccc1F", "inhibition": "-9.2% (inactive)"}
{"compound": "O=c1c2ccccc2ncn1-c1ccc2c(c1)OCCO2", "inhibition": "26.3% (inactive)"}
{"compound": "CCOC(=O)/C(=N/Nc1ccccc1)N1CCCc2ccccc21", "inhibition": "90.5% (active)"}
{"compound": "Cc1ccc(-c2nc(NCC3CCCO3)sc2C)cc1", "note": "(centres undefined)", "inhibition": "-53.2% (inactive)"}
{"compound": "Oc1ccc(-c2nc3c4c(ncn3n2)-c2ccccc2CC42CCCC2)cc1", "inhibition": "99.8% (active)"}
{"compound": "CCOC(=O)N1C/C(=C\\c2ccccc2)C(=O)/C(=C/c2ccccc2)C1", "inhibition": "41.1% (active)"}
{"compound": "O=C(CS(=O)(=O)c1ccccc1)NCc1ccc(Cl)cc1", "inhibition": "-44.4% (inactive)"}
{"compound": "COc1ccc(/C=C/C(=O)c2ccc(C(=O)/C=C/c3ccc(OC)c(OC)c3)cc2)cc1OC", "inhibition": "-4.9% (inactive)"}
{"compound": "CC(=O)c1cccc(NC(=O)c2ccc(C(=O)Nc3cccc(C(C)=O)c3)nc2)c1", "inhibition": "-11.1% (inactive)"}
{"compound": "CC(C(=O)Nc1ccc2c(c1)OCO2)N(c1ccc(Cl)cc1)S(C)(=O)=O", "note": "(centres undefined)", "inhibition": "-9.6% (inactive)"}
{"compound": "Cc1cc(C(=O)O)sc1C", "inhibition": "-16.5% (inactive)"}
{"compound": "Cc1ccccc1N1CCN(C2CCCN(C(=O)c3noc4c3CCCC4)C2)CC1", "note": "(centres undefined)", "inhibition": "6.2% (inactive)"}
{"compound": "COc1ccc(-c2ccc(C(C)=O)cc2)cc1[C@H]1[C@H]2C=CC[C@@H](C)[C@@H]2C(=O)N1Cc1ccccc1", "inhibition": "-4.4% (inactive)"}
{"compound": "Nc1[nH]n2c(=O)cc(-c3ccccc3)nc2c1N=Nc1ccc(S(N)(=O)=O)cc1", "inhibition": "-26% (inactive)"}
{"compound": "COc1ccc(C(=O)NCc2nnc(SCC(=O)N3CCCCC3)o2)cc1", "inhibition": "-32.2% (inactive)"}
{"compound": "O=C1NC(=S)N/C1=C/c1cccnc1", "inhibition": "16.2% (inactive)"}
{"compound": "CC(=O)N1CN(Cc2ccccn2)Cc2c1sc1c2CCCC1", "inhibition": "-11.9% (inactive)"}
{"compound": "CS(=O)(=O)Nc1nc2ccccc2[nH]1", "inhibition": "-0.8% (inactive)"}
{"compound": "O=C1NC(=S)S/C1=C\\c1ccc(SCc2ccccc2)o1", "inhibition": "91.8% (active)"}
{"compound": "COC(=O)c1ccccc1NC(=O)NCc1ccccn1", "inhibition": "-25.3% (inactive)"}
{"compound": "Cc1ccc(C(=O)NC(=S)N2CCN(c3ccccc3F)CC2)cc1", "inhibition": "19.9% (inactive)"}
{"compound": "C=CCc1cc(Cl)ccc1OCCNCCOC", "inhibition": "43.2% (active)"}
{"compound": "CCC(=O)Nc1sc2c(c1C(N)=O)CCC2", "inhibition": "0.4% (inactive)"}
{"compound": "CN1C2CCC1/C(=C\\c1ccc(F)cc1)C(=O)/C2=C/c1ccc(F)cc1", "inhibition": "77.7% (active)"}
{"compound": "CC1(C)CC(=O)C(C2=NC(C)(C)Cc3ccccc32)=C(O)C1", "inhibition": "-9.1% (inactive)"}
{"compound": "CC(C)c1ccc(Nc2nc(Cl)nc(Cl)n2)cc1", "inhibition": "-33% (inactive)"}
{"compound": "O=C(Nc1cccc(Cl)c1)Nc1nnc(CSCCOc2ccc(Cl)cc2)s1", "inhibition": "67.8% (active)"}
{"compound": "COc1ccc2c(c1OC)C(=O)N(c1cccc(C(F)(F)F)c1)C2", "inhibition": "-67.5% (inactive)"}
{"compound": "COCCCNC(=O)c1ccc2c(c1)OCO2", "inhibition": "-16.8% (inactive)"}
{"compound": "CCOc1ccc(CN2CCC(Cc3ccccc3)CC2)cc1", "inhibition": "-22.4% (inactive)"}
{"compound": "CN(C)S(=O)(=O)c1cccc(NC(=S)N/N=C/c2cc(Br)ccc2O)c1", "inhibition": "-11.2% (inactive)"}
{"compound": "COc1ccc(C(=O)NNC(=O)Nc2ccc(Cl)cc2)cc1", "inhibition": "91.6% (active)"}
{"compound": "NC(=O)c1ccc(-c2ncc(-c3ccccc3)o2)cc1", "inhibition": "14.6% (inactive)"}
{"compound": "CCN=C1NN=C(c2cc(C)n(Cc3ccco3)c2C)CS1", "inhibition": "81.7% (active)"}
{"compound": "Cc1ccc(C2=NNC3(CCOC(C)(C)C3)S2)cc1", "note": "(centres undefined)", "inhibition": "74.5% (active)"}
{"compound": "CCCCOCCCNC1=NCCCCC1", "inhibition": "-5.9% (inactive)"}
{"compound": "O=C(Nc1ccc(N2CCOCC2)cc1)C1CC(=O)N(c2ccccc2)C1", "note": "(centres undefined)", "inhibition": "-35.3% (inactive)"}
{"compound": "COc1ccc(C)cc1NC(=O)CSc1nnc(COc2ccc(C)cc2)n1Cc1ccco1", "inhibition": "28.5% (inactive)"}
{"compound": "COc1ccccc1CCNC(=O)c1ccoc1C", "inhibition": "-33.7% (inactive)"}
{"compound": "CCN(CC)S(=O)(=O)c1ccc(C(=O)NCCCn2ccnc2)cc1", "inhibition": "-65.6% (inactive)"}
{"compound": "O=C(c1ccc(S(=O)(=O)N2CCCC2)cc1)N(Cc1ccco1)C1CCS(=O)(=O)C1", "note": "(centres undefined)", "inhibition": "-10.9% (inactive)"}
{"compound": "COc1ccc(-c2nnc(SCC(=O)c3cc(C)n(Cc4cccs4)c3C)o2)cc1", "inhibition": "-40.4% (inactive)"}
{"compound": "O=c1nc(SCc2c(F)cccc2Cl)nc(-c2ccc(Cl)cc2)[nH]1", "inhibition": "9.8% (inactive)"}
{"compound": "O=C(O)c1ccc(Oc2c(C(F)(F)F)oc3cc(O)ccc3c2=O)cc1", "inhibition": "-31.7% (inactive)"}
